In PubChem BioAssay (NCATS):
Values without a mark were called inactive. Calls follow the shape of the dose curve; as a rule, active = well fitted curve in the direction sought with a large enough effect; inconclusive = small, poorly fitted or top-dose-only effect, or effect the other way, or another doubt; inactive = no such curve, though single readings can be large or run the other way.

Assay: qHTS for Inhibitors of Cell Surface uPA Generation: Validation Assay (AID 493164);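 also: RAW 264.7 macrophage cells exposed to compound for 18 h; 0% is about no effect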
Conditions: mouse cells, plasminogen activation; series mostly up to 38.3 µM; activity change: at the top concentration
Text: NIH Chemical Genomics Center [NCGC]
NIH Molecular Libraries Probe Centers Network [MLPCN]
Assay Submitter (PI): Thomas Bugge
The overall objective of this project is to perform a quantitative high throughput screen (qHTS) to identify novel compounds that inhibit the generation of cell surface urokinase activity. The urokinase plasminogen activator (uPA) is one of the two primary endogenous systems that mediate plasminogen activation into plasmin. Members of this system, including uPA and its receptor (uPAR), are overexpressed in several malignant tumors. This system plays a major role in adhesion, migration, invasion and metastasis of cancer cells. Small molecule inhibitors of the uPA system will serve as probes to understand the molecular mechanisms of the uPA cascade and better understanding the microenvironmental circumstances that facilitate the activation of plasminogen by uPA, and finally may provide novel candidate agents for anticancer drug therapy.
[…] […] Upon inhibition of the uPA activation cascade, the subsequent cell surface uPA activity-dependent translocation of LF into the cytoplasm is inhibited. ATP-Lite is used to measure intracellular ATP concentrations, which remain increased if LF entry into the cytoplasm is inhibited. This validation assay was performed using a small set of validation compounds.
uPA assay protocol summary:
RAW 264.7 cells were maintained in DMEM medium (Invitrogen, Carlsbad, CA) at 37C under a humidified atmosphere containing 5% CO2 and 95% air. The medium contained 10% FBS, 1 mM sodium pyruvate and 50 U/ml penicillin/streptamycin (Invitrogen, Carlsbad, CA). All compounds were screened as 7-point titration from 2.45 nM to 38.3 uM final concentration. The assay was performed in 1536-well format plate as follows:
1.Dispensing RAW 264.7 cells into 1536-well, white walled tissue culture plates at a density of 4000 cells/well (4 uL).
2.Incubation at 37 C in a 5% CO2 incubator overnight.
3.Serially diluting compounds (1:5 serial dilution; 0.0024 uM to […] final concentration) in 23 nl DMSO.
5.Incubating the compound and reagent-treated plates for 18 hours at 37 C in a 5% CO2 incubator.
6.Adding ATP-Lite (3 ul).
7.Reading plates by ViewLux with an exposure length of 5 seconds.

| Compound | activity change [%] |
| --- | --- |
| CC(CCc1ccccc1)NCC(O)c1ccc(O)c(C(N)=O)c1 (stereo not given) | -1.28 |
| O=C(O)c1cc2cc(Cc3cccnc3)ccc2o1 | 0.565 |
| C[C@]12CC[C@@H]3c4ccc(O)cc4CC[C@H]3[C@@H]1CC[C@@H]2O | 0.484 |
| CCCC1O[C@@H]2C[C@H]3[C@@H]4CCC5=CC(=O)C=C[C@]5(C)[C@H]4[C@@H](O)C[C@]3(C)[C@]2(C(=O)CO)O1 (stereo not given in full) | 0.281 |
| CN1C2CCC1CC(OC(=O)c1c[nH]c3ccccc13)C2 (stereo not given) | -1.64 |
| COc1cc2c(cc1O)CC[C@@H]1[C@@H]2CC[C@]2(C)[C@@H](O)CC[C@@H]12 | 1.83 |
| CC1(C)CCC(NC(=O)[C@@H](N)CCC(=O)O)CC1 | -1.26 |
| O=C1CCC(c2ccc(-n3ccnc3)cc2)=NN1 | -0.776 |
| C[C@@H]1C(=O)NC2=Nc3cccc(Cl)c3CN21 | 1.5 |
| Nc1cc(Cl)c(NC2=NCCN2)c(Cl)c1 | -1.19 |
| C1CCc2nnnn2CC1 | 0.0354 |
| CC[C@H](C)C(=O)O[C@H]1CCC=C2C=C[C@H](C)[C@H](CC[C@@H]3C[C@@H](O)CC(=O)O3)[C@H]21 | 2.23 |
| CC(C)C[C@H]1C(=O)N2CCC[C@H]2[C@]2(O)O[C@](NC(=O)[C@@H]3C=C4c5cccc6[nH]c(Br)c(c56)C[C@H]4N(C)C3)(C(C)C)C(=O)N12 | 0.399 |
| COC(=O)[C@H]1[C@H]2C[C@H]3c4[nH]c5ccccc5c4CCN3C[C@H]2CC[C@@H]1O | 0.175 |
| N[C@@H](Cc1cnc[nH]1)C(=O)O | 0.514 |
| CCCn1c(=O)[nH]c(=O)c2[nH]cnc21 | 0.536 |
| C[N+]1(CCCCC[N+]2(C)CCCC2)CCCC1 | -0.91 |
| COc1cc(NS(C)(=O)=O)ccc1Nc1c2ccccc2nc2ccccc12 | 2.72 |
| CC(=O)O[C@H]1C[C@@H]2CC[C@@H]3[C@H](CC[C@@]4(C)[C@H]3C[C@H]([N+]3(C)CCCCC3)[C@@H]4OC(C)=O)[C@@]2(C)C[C@@H]1[N+]1(C)CCCCC1 | -0.441 |
| Oc1ccc(O)cc1 | -1.43 |
| N[C@H](CO)C(=O)O | -0.331 |
| CC(C)COC(=O)OCN1C(=O)CN(CCN2CC(=O)N(COC(=O)OCC(C)C)C(=O)C2)CC1=O | 1.85 |
| CNCCC=C1c2ccccc2CCc2ccccc21 | -3.06 |
| CCC(NC(C)C)C(O)c1ccc(O)c(O)c1 (stereo not given) | -1.71 |
| CNCCC(Oc1ccccc1C)c1ccccc1 (stereo not given) | 0.773 |
